Measured values as given in PubChem BioAssay (EPA / NIEHS).
Records with an inconclusive call do not appear. Active and inactive are the calls of the source. Rule for the calls: active = hit-call score of the fitted dose curve at least 0.9, where 1 is the maximum; inconclusive = response in the unintended direction; inactive = score below 0.9.

What was measured:
[1] = molecular target: human Mitogen-Activated Protein Kinase 1 (MAPK 1), MAPK1 (gene 5594) (UniProt P28482); test: NVS_ENZ_hMAPK1: NovaScreen (NVS) Enzymatic Assay for human Mitogen-Activated Protein Kinase 1 (MAPK 1) (AID 2283175)
Procedure, shortened: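 Cell-free recombinant human MAPK1 enzymatic assay, fluorescence/electrophoretic mobility shift read at 1 h; loss of signal vs DMSO. Primary screen in duplicate at 25 uM; actives (e.g. ≥30% inhibition) run as concentration-response up to 50 uM.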

[2] = molecular target: Glycogen synthase kinase-3 beta (Homo sapiens) (UniProt P49841); test: NVS_ENZ_hGSK3b: NovaScreen (NVS) Enzymatic Assay for human Glycogen Synthase Kinase-3 beta (GSK3b) (AID 2283165)
Sequence of Glycogen synthase kinase-3 beta (Homo sapiens) (P49841 whole entry, looked up): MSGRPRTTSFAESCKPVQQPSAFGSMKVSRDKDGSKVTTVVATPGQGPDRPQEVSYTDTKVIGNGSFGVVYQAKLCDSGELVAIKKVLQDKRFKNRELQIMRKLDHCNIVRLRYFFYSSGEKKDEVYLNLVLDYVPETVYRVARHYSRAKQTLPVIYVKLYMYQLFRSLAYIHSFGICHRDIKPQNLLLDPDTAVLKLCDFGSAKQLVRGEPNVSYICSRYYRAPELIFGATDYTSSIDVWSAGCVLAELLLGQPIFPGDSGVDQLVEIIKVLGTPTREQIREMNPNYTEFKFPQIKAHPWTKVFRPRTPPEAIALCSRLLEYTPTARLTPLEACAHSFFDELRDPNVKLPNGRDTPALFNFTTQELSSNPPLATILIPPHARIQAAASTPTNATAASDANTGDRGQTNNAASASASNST
Procedure, shortened: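 Recombinant enzyme with specific fluorescent substrate, 1 h, product separated by electrophoretic mobility shift. Primary duplicate screen at 25 uM; actives (e.g. 30% inhibition) followed in singleton concentration-response to 50 uM. Signal loss fitted versus DMSO.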

[3] = molecular target: Mitogen-activated protein kinase 3 (Homo sapiens) (UniProt P27361); test: NVS_ENZ_hMAPK3: NovaScreen (NVS) Enzymatic Assay for human Mitogen-Activated Protein Kinase 3 (MAPK 3) (AID 2283177)
Sequence of Mitogen-activated protein kinase 3 (Homo sapiens) (P27361 whole entry, looked up): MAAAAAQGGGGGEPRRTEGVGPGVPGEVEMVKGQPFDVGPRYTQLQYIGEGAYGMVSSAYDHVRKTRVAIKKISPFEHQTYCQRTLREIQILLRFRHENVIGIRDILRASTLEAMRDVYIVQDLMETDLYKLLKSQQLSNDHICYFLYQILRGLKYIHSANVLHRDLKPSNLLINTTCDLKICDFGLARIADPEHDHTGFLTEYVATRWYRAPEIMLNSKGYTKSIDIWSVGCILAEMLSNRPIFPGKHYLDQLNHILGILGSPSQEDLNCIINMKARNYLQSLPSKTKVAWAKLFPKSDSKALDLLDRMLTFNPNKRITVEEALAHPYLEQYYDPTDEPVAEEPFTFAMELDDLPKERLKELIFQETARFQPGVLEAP
Procedure, shortened: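 Cell-free enzymatic assay with recombinant protein and specific substrate; fluorescence and electrophoretic mobility shift read-out 1 h after dosing. Primary screen duplicate at 25 uM; actives then run in concentration-response up to 50 uM, loss of signal versus DMSO.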

[4] = molecular target: human Ephrin type-B Receptor 1 (EphB1), EPHB1 (gene 2047) (UniProt P54762); test: NVS_ENZ_hEphB1: NovaScreen (NVS) Enzymatic Assay for human Ephrin type-B Receptor 1 (EphB1) (AID 2283154)
Sequence of human Ephrin type-B Receptor 1 (EphB1), EPHB1 (gene 2047) (P54762 whole entry, looked up): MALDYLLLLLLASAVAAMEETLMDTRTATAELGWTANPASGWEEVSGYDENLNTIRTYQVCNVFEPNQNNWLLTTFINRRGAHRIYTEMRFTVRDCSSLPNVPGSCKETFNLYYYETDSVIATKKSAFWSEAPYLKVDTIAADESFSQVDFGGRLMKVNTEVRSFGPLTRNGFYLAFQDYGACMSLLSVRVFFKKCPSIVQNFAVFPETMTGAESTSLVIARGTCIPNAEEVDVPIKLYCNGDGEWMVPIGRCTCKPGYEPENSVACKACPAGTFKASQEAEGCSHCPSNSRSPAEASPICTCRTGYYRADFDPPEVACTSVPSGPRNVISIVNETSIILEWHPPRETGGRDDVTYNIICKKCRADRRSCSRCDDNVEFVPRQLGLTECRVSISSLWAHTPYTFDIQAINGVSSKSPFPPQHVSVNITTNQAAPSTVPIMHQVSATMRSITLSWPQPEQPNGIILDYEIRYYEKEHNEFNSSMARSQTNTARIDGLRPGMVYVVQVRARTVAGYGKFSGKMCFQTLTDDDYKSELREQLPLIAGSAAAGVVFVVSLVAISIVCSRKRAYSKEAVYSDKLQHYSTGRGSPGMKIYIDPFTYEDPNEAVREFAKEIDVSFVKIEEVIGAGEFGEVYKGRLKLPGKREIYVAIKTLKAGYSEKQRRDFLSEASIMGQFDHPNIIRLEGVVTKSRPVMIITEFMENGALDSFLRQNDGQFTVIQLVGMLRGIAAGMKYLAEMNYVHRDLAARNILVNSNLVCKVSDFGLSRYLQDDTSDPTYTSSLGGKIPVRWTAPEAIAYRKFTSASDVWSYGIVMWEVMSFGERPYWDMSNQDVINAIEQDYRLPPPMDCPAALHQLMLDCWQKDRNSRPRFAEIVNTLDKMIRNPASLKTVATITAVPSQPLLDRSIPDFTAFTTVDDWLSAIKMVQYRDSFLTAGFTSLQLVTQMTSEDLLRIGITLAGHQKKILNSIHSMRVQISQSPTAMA
Procedure, shortened: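 Cell-free kinase assay with recombinant enzyme, fluorescent substrate and electrophoretic mobility-shift separation of substrate and product; read 1 h after dosing. Single-concentration duplicate screen at 25 uM; loss of signal versus DMSO baseline.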

[5] = molecular target: human Esterase Plasma (ES), BCHE (gene 590) (UniProt P06276); test: NVS_ENZ_hES: NovaScreen (NVS) Enzymatic Assay for human Esterase Plasma (ES) (AID 2283157)
Sequence of human Esterase Plasma (ES), BCHE (gene 590) (P06276 whole entry, looked up): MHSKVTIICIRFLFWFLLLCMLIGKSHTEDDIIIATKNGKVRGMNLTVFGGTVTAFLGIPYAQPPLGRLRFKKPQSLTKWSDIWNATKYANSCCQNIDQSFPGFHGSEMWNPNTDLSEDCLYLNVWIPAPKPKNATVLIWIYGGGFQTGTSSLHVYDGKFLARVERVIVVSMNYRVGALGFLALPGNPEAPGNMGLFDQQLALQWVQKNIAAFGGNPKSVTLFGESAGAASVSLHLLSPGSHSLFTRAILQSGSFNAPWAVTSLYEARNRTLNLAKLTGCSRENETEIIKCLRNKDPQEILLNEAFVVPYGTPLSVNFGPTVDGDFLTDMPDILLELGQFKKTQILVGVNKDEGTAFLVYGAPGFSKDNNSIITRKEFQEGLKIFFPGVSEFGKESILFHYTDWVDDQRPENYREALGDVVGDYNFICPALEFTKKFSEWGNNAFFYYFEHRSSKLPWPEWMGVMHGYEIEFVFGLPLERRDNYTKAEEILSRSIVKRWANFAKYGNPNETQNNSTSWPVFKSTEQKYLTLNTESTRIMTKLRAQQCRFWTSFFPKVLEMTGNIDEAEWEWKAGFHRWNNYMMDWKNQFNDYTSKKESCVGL
Procedure, shortened: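 Cell-free enzyme assay using esterase extracted from human plasma; colorimetric absorbance read 0.25 hour after dosing. Single-concentration duplicate screen at 25 uM, then concentration-response up to 50 uM; loss of signal scored against DMSO baseline.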

[6] = molecular target: human Janus Kinase 2 (Jak2), JAK2 (gene 3717) (UniProt O60674); test: NVS_ENZ_hJak2: NovaScreen (NVS) Enzymatic Assay for human Janus Kinase 2 (Jak2) (AID 2283169)
Sequence of human Janus Kinase 2 (Jak2), JAK2 (gene 3717) (O60674 whole entry, looked up): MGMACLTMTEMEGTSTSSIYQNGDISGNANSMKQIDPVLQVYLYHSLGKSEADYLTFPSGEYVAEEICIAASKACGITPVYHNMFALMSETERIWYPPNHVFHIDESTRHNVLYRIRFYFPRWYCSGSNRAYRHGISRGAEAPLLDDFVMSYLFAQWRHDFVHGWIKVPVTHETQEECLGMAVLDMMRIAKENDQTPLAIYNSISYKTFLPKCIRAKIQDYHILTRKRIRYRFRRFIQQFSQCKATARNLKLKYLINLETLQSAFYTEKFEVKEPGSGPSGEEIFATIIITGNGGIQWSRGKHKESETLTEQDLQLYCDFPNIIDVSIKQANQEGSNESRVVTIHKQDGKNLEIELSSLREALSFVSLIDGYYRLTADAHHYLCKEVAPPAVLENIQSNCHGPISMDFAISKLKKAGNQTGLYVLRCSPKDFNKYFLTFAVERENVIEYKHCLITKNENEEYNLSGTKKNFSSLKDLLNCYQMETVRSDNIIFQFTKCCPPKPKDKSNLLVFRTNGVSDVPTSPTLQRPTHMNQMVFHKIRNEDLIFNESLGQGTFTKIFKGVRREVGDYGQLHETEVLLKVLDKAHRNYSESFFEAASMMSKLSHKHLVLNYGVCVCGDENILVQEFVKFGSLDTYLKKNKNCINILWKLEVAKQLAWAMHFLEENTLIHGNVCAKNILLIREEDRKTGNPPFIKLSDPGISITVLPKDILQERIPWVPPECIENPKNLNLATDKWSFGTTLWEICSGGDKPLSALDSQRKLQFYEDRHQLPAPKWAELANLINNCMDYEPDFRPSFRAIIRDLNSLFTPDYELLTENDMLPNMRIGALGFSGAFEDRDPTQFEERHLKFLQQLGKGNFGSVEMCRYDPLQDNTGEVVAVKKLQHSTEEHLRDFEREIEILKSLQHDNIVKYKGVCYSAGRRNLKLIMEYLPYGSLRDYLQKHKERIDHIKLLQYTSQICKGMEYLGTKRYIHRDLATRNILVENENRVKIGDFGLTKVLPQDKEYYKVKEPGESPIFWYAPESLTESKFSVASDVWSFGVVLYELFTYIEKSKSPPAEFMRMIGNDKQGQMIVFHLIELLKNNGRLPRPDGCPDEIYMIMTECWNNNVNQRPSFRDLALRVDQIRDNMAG
Procedure, shortened: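 Cell-free recombinant human JAK2 enzyme activity assay, fluorescence/electrophoretic mobility shift read 1 h after dosing. Screened in duplicate at 25 uM, then concentration-response up to 50 uM; activity as signal loss relative to DMSO.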

[7] = molecular target: human Matrix Metalloproteinase-2 (MMP2), MMP2 (gene 4313) (UniProt P08253); test: NVS_ENZ_hMMP2: NovaScreen (NVS) Enzymatic Assay for human Matrix Metalloproteinase-2 (MMP2) (AID 2283184)
Sequence of human Matrix Metalloproteinase-2 (MMP2), MMP2 (gene 4313) (P08253 whole entry, looked up): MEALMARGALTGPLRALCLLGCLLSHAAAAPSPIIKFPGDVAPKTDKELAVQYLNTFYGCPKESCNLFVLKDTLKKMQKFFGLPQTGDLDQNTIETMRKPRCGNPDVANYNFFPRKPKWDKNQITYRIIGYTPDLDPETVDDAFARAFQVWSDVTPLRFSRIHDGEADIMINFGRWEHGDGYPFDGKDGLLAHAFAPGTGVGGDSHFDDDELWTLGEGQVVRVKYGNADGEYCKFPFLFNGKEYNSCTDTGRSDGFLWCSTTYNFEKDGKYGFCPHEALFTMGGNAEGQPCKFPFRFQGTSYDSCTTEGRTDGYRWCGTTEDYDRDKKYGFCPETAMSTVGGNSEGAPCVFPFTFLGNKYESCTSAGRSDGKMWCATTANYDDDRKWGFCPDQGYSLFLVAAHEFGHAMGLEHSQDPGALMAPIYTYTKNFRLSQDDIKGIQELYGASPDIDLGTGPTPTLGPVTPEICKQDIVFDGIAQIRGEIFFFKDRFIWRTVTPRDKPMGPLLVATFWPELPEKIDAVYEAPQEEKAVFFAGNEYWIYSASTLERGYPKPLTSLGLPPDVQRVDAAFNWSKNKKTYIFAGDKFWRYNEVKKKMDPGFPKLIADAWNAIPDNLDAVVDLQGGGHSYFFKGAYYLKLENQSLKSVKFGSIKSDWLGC
Procedure, shortened: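 Cell-free recombinant MMP2 activity with a fluorescent substrate, read 1 h after dosing. Primary screen in duplicate at 25 uM; actives then run in concentration series; loss of signal fitted versus DMSO.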

[8] = molecular target: human FYN Proto-Oncogene, Src family Tyrosine Kinase (Fyn), FYN (gene 2534) (UniProt P06241); test: NVS_ENZ_hFyn: NovaScreen (NVS) Enzymatic Assay for human FYN Proto-Oncogene, Src family Tyrosine Kinase (Fyn) (AID 2283161)
Sequence of human FYN Proto-Oncogene, Src family Tyrosine Kinase (Fyn), FYN (gene 2534) (P06241 whole entry, looked up): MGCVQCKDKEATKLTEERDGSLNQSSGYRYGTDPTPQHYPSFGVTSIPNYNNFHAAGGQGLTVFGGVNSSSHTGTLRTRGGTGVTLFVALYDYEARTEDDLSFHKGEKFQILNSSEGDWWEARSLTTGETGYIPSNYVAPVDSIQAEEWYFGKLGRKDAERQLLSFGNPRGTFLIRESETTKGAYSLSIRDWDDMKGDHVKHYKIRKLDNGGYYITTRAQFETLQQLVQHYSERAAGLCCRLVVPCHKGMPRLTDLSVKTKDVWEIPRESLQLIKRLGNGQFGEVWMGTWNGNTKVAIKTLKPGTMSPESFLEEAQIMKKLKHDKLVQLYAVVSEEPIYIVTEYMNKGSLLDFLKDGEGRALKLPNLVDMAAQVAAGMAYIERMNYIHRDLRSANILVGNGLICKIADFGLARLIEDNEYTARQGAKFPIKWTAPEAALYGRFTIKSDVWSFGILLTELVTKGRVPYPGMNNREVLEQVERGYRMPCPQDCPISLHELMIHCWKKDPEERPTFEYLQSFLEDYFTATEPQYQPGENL
Procedure, shortened: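 Recombinant enzyme with fluorescent substrate, product separated by electrophoretic mobility shift; read 1 h after dosing. Duplicate 25 uM single-point screen, actives retested in concentration series; loss of signal vs DMSO.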

[9] = molecular target: human IkappaB Kinase alpha (IKKa), CHUK (gene 1147) (UniProt O15111); test: NVS_ENZ_hIKKa: NovaScreen (NVS) Enzymatic Assay for human IkappaB Kinase alpha (IKKa) (AID 2283167)
Procedure, shortened: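 Cell-free recombinant human IKKa with fluorescent substrate, product separated by electrophoretic mobility shift; read 1 hour after dosing. Primary screen duplicate at 25 uM, actives then concentration-response up to 50 uM; loss of signal relative to DMSO.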

[10] = molecular target: human MAP Kinase-Activated Protein Kinase 2 (MAPKAPK2), MAPKAPK2 (gene 9261) (UniProt P49137); test: NVS_ENZ_hMAPKAPK2: NovaScreen (NVS) Enzymatic Assay for human MAP Kinase-Activated Protein Kinase 2 (MAPKAPK2) (AID 2283178)
Procedure, shortened: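 Cell-free recombinant human MAPKAPK2 activity measured by fluorescence with electrophoretic mobility shift separation of substrate and product, 1 hr after dosing. Loss of signal versus DMSO; primary screen at 25 uM, concentration-response up to 50 uM.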

[11] = molecular target: human MET Proto-Oncogene, Receptor Tyrosine Kinase (MET), MET (gene 4233) (UniProt P08581); test: NVS_ENZ_hMet: NovaScreen (NVS) Enzymatic Assay for human MET Proto-Oncogene, Receptor Tyrosine Kinase (MET) (AID 2283180)
Procedure, shortened: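 Cell-free MET kinase assay using recombinant protein and fluorescent substrate, with mobility-shift separation; read 1 h after dosing. Primary duplicate at 25 uM; actives in singleton concentration-response to 50 uM maximum. Signal loss versus DMSO.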

[12] = molecular target: Collagenase 3 (Homo sapiens) (UniProt P45452); test: NVS_ENZ_hMMP13: NovaScreen (NVS) Enzymatic Assay for human Matrix Metalloproteinase-13 (MMP13) (AID 2283182)
Procedure, shortened: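 Recombinant MMP13 cleaving fluorescent substrate, cell-free, measured 1 h after dosing. Primary duplicate screen at 25 uM; actives tested in concentration-response up to 50 uM; loss of signal relative to DMSO.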

[13] = molecular target: human Matrix Metalloproteinase-7 (MMP7), MMP7 (gene 4316) (UniProt P09237); test: NVS_ENZ_hMMP7: NovaScreen (NVS) Enzymatic Assay for human Matrix Metalloproteinase-7 (MMP7) (AID 2283183)
Sequence of human Matrix Metalloproteinase-7 (MMP7), MMP7 (gene 4316) (P09237 whole entry, looked up): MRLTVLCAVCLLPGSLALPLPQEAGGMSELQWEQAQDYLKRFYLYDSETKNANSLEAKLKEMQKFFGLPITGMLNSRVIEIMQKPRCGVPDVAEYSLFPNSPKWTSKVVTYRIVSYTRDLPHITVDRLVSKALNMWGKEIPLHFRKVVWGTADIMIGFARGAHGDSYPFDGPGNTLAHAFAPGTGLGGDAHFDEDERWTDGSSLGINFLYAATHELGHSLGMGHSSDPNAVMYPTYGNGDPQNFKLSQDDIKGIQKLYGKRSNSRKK
Procedure, shortened: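 Cell-free fluorescence enzymatic assay read 1 h after compound addition, activity loss analyzed against DMSO. Primary duplicate testing at 25 uM; compounds meeting threshold rerun in singleton concentration-response up to 50 uM.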

[14] = molecular target: human Fibroblast Growth Factor Receptor 1 (FGFR1), FGFR1 (gene 2260) (UniProt P11362); test: NVS_ENZ_hFGFR1: NovaScreen (NVS) Enzymatic Assay for human Fibroblast Growth Factor Receptor 1 (FGFR1) (AID 2283159);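 for AC50: hits lower the signal so potencies describe inhibitors of the kinase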
Procedure, shortened: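 Cell-free recombinant kinase with fluorescent substrate, product separated by electrophoretic mobility shift; read 1 hour after dosing, loss of signal relative to DMSO. Initial screen in duplicate at 25 uM, actives followed in concentration series.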

[15] = molecular target: Protein deacetylase HDAC6 (Homo sapiens) (UniProt Q9UBN7); test: NVS_ENZ_hHDAC6: NovaScreen (NVS) Enzymatic Assay for human Histone Deacetylase 6 (HDAC6) (AID 2283164)
Procedure, shortened: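 Recombinant human HDAC6 with fluorescent substrate, 1 h; product separated from substrate by electrophoretic mobility shift. Primary screen in duplicate at 25 uM; actives retested singly in concentration-response up to 50 uM, fitted relative to DMSO.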

C=C(C)[C@H]1Cc2c(ccc3c2O[C@@H]2COc4cc(OC)c(OC)cc4[C@@H]2C3=O)O1
outcome [1]: inactive

CC1=NNC(=O)N(/N=C/c2cccnc2)C1
AC50 [2]: 32.8 µM (active)

CN(C)C(=O)Nc1cccc(C(F)(F)F)c1
outcome [3]: inactive

CCOP(=S)(OCC)OC(Cl)C(Cl)(Cl)Cl (stereo not given)
outcome [4]: inactive | AC50 [5]: 16.2 µM (active)

CCCCOC(=O)c1ccccc1C(=O)O
outcome [5]: inactive

COP(=O)(OC)C(O)C(Cl)(Cl)Cl (stereo not given)
outcome [4]: inactive

Cc1cc(C2CC2)nc(Nc2ccccc2)n1
outcome [6]: inactive

Cc1ccn2nc(S(=O)(=O)Nc3c(F)cccc3F)nc2n1
outcome [3]: inactive | outcome [7]: inactive

COP(=O)(OC)OC(Br)C(Cl)(Cl)Br (stereo not given)
AC50 [5]: 3.82 µM (active)

CNC(=O)ON=C(SC)C(=O)N(C)C
AC50 [5]: 20.2 µM (active)

CCCCSP(=O)(SCCCC)SCCCC
outcome [4]: inactive

CCc1cccc(C)c1N(C(=O)CCl)C(C)COC (stereo not given)
outcome [4]: inactive

S=C1NCCN1
outcome [8]: inactive | outcome [9]: inactive | outcome [3]: inactive | outcome [10]: inactive | outcome [11]: inactive | outcome [12]: inactive | outcome [13]: inactive

CCOC(=O)CC(SP(=O)(OC)OC)C(=O)OCC (stereo not given)
outcome [7]: inactive

COP(=O)(OC)SCn1c(=O)oc2cc(Cl)cnc21
AC50 [5]: 18.5 µM (active)

CNC(=O)Oc1cccc2c1OC(C)(C)O2
outcome [4]: inactive | AC50 [13]: 6.07 µM (active)

CC[C@H](C)[C@H]1O[C@]2(C=C[C@@H]1C)C[C@@H]1C[C@@H](C/C=C(\C)[C@@H](O[C@H]3C[C@H](OC)[C@@H](O[C@H]4C[C@H](OC)[C@@H](NC)[C@H](C)O4)[C@H](C)O3)[C@@H](C)/C=C/C=C3\CO[C@@H]4[C@H](O)C(C)=C[C@@H](C(=O)O1)[C@]34O)O2
AC50 [14]: 16.5 µM (active) | AC50 [6]: 15.4 µM (active) | outcome [11]: inactive

CC(C)[C@H](C(=O)O[C@H](C#N)c1cccc(Oc2ccccc2)c1)c1ccc(Cl)cc1
outcome [8]: inactive | AC50 [12]: 13 µM (active)

CCOP(=S)(OCC)Oc1cc(C)nc(C(C)C)n1
outcome [15]: inactive | outcome [13]: inactive

CCOC(=O)COc1cc(-c2nn(C)c(OC(F)F)c2Cl)c(F)cc1Cl
outcome [14]: inactive

CCc1cnc(C2=NC(C)(C(C)C)C(=O)N2)c(C(=O)O)c1 (stereo not given)
AC50 [13]: 8.62 µM (active)

CCOP(=S)(Oc1cnc(C(C)(C)C)nc1)OC(C)C (stereo not given)
AC50 [5]: 25 µM (active)
